Test results reported in ChEMBL document CHEMBL1157539, “Thousands of chemical starting points for antimalarial lead identification” (Nature, 2010).

Test system: HepG2
Assay: GSK_TCMDC: Percent inhibition of human HepG2 cell line. Test compounds present at 10uM.
Format: functional

Row | SMILES | Inhibition [%]
1 | O=C(O)C(F)(F)F.c1ccc2[nH]c(-c3ccc(-c4ccc(CNC5CC5)cc4)s3)nc2c1 | 25
2 | CCCN1CCC(c2c[nH]c3ccc(NC(=O)Nc4cccc(Cl)c4Cl)cc23)CC1 | 30
3 | O=C(NCC1CCN(Cc2cccc(C(F)(F)F)c2)C1)c1cc(-c2cccc(C(F)(F)F)c2)cs1.O=C(O)C(F)(F)F (centres undefined) | 35
4 | Cc1ccc(Nc2nc(N/N=C/c3ccccc3[N+](=O)[O-])nc(Nc3ccc([N+](=O)[O-])cc3)n2)cc1C | 4
5 | COc1ccc(Nc2nc(NCc3ccc(-n4ccnc4)cc3)cc(-c3ccc(OC)cc3)n2)cc1 | 8
6 | CON(CCCN(C)C)C(=N)N.Cl | 3
7 | O=C(Cc1c[nH]cn1)Nc1ccc(-c2cccc(-c3nc4cc(C(F)(F)F)ccc4[nH]3)c2)cc1 | 20
8 | O=C(c1ccc(O)c(-c2cc(Cl)cc(Cl)c2)c1)N(CCO)CCO | 1
9 | O=C(Nc1cccc(OC2CCN(Cc3ccccc3)CC2)c1)c1ccc([N+](=O)[O-])cc1.O=C(O)C(F)(F)F | 6
10 | CN(CCc1ccccc1)c1ncc(-c2ccccc2CNCc2ccccc2O)cn1 | 10
11 | Cc1[nH]c(C)c([N+](=O)[O-])c(=O)c1-c1ccc(Oc2ccc(OC(F)(F)F)cc2)cc1 | 0
12 | COc1ccc(S(=O)(=O)N(CC(=O)NN=C(C)c2cccs2)c2cc(C)cc(C)c2)cc1OC | 12
13 | CC(C)NCc1cccc(-c2ccc(-c3nc4ccccc4[nH]3)cc2)c1.O=C(O)C(F)(F)F | 4
14 | Cc1cnc(NCCc2ccc(F)cc2)nc1NCCC(=O)Nc1ccccc1.O=C(O)C(F)(F)F | 3
15 | O=C(O)C(F)(F)F.OCC1CCN(Cc2cccc(-c3ccc(-c4nc5cc(C(F)(F)F)ccc5[nH]4)s3)c2)CC1 | 0
16 | COc1cc(Nc2ccc3cc(S(=O)(=O)N4CCCCC4C)ccc3n2)cc(OC)c1OC (centres undefined) | 0
17 | Cc1cccc2nc(-c3ccc(-c4cccc(NC(=O)C(C)CN5CCN(C)CC5)c4)s3)[nH]c12 (centres undefined) | 11
18 | Nc1cc(/C=C/c2ccc([N+](=O)[O-])s2)nc2ccccc12 | 89
19 | COc1cc2c(cc1OC)C(C(=O)Nc1cc(OC)c(OC)c(OC)c1)C(c1ccc(SC)cc1)N(C)C2=O (centres undefined) | 14
20 | NC1=NC2(CCCCC2)N(OCCCCCCc2ccccc2)C(N)=N1 | 73

Row | SMILES | Inhibition [%]
21 | N#Cc1ccc(N2C[C@@H](OCc3ccccc3)C[C@H]2C(=O)NCCC(c2ccccc2)c2ccccc2)c2ccccc12 | 11
22 | CCOc1cc2ncnc(Nc3ccc(OCc4c(F)cccc4F)c(OC)c3)c2cc1OCC.Cl | 7
23 | Nc1ncc(-c2ccc3nccc(-c4ccncc4)c3c2)cc1S(=O)(=O)N1CCCCC1 | 25
24 | Cc1ccc(CNC(=O)c2ccc(CN3CCCN(Cc4ccsc4)CC3)cc2)cc1.O=C(O)C(F)(F)F | 16
25 | Cc1cccc(Nc2nc3nonc3nc2Nc2cccc(Cl)c2Cl)c1C | 88
26 | Clc1cccc(-c2nc(Nc3ccnc(-c4ccc(CN5CCOCC5)cc4)c3)c3ccccc3n2)c1 | 8
27 | Cc1ccc(Nc2cc(C)nn2-c2nc(C)cc(O)n2)cc1 | 54
28 | Cc1ccc(CN2CCCN(Cc3cccc(C(=O)Nc4ccc(C(C)(C)C)cc4)c3)CC2)s1.O=C(O)C(F)(F)F | 31
29 | C=CCc1ccc(C[C@H](NC(=O)OC(C)(C)C)C(=O)OC)cc1 | 77
30 | COc1cccc(Nc2c(C(N)=O)cnc3ccc(-c4ccc([S+](C)[O-])cc4)cc23)c1.O=C(O)C(F)(F)F (centres undefined) | 0
31 | CC(CC(=O)NCC1(c2ccc(F)cc2Cl)CCOCC1)C(=O)c1ccc(Cl)cc1 (centres undefined) | 6
32 | Cc1cc(N2CCCC2)nc(Nc2ccc(NC(=O)C3CCCC3)cc2)n1 | 27
33 | CC1CCCC(C)N1C[C@@H](O)CNS(=O)(=O)c1cccc(C(F)(F)F)c1.Cl (some centres undefined) | 4
34 | COCCN1CCC(C(=O)NCC(C)(C)c2nc(-c3ccc(Br)c(O)c3)c(-c3ccncc3)[nH]2)CC1.Cl | 0
35 | CCN(CC)CCN(Cc1ccc(-c2ccc(C(F)(F)F)cc2)cc1)C(=O)Cn1c(CCc2ccc(F)c(F)c2)cc(=O)c2ccccc21.O=C(O)C(O)C(O)C(=O)O | 23
36 | CC(C)(C)c1ccccc1OC(=O)c1ccccc1 | 0
37 | O=C(O)C(F)(F)F.OCCN1CCN(Cc2ccc(-c3ccc(-c4nc5ccccc5[nH]4)cc3)cc2)CC1 | 6
38 | O=C(N[C@H]1CCN(Cc2ccc(OC3CCN(Cc4ccccc4)CC3)c(Cl)c2)C1)c1ccc(Cl)c(Cl)c1.O=C(O)C(F)(F)F | 59
39 | Cn1nccc1C(=O)NCCNCc1ccc(-c2cccc(-c3nc4ccccc4[nH]3)c2)cc1.O=C(O)C(F)(F)F | 35
